The full list was thinned out, with hits kept by preference.
HIV RNase H inh-1 = blocks HIV-1 RNase H cleavage of RNA/DNA duplex | P04585 | RT-RNase H RNA/DNA duplex cleavage, fluorescence | inhibition, % at 10 µM | 65,000 tested, 1.9% active | AID 565; in the data active means inhibition above about 50%
RmlC RmlD mix = mixture blocks RmlC and RmlD coupled enzyme activity | RmlC/RmlD coupled enzyme inhibition, 384-well mixture HTS | inhibition, % at 5.5 µM | 110,000 tested, 0.39% active | AID 1532; in the data active means inhibition above about 30%, passing the limit was not always enough; inconclusive means no clear call, values can overlap the other calls
HIV RNase H inh-2 = confirmation of HIV-1 reverse transcriptase RNase H inhibitors. Recombinant RT RNase H, fluorescent RNA/DNA duplex cleavage. 1,000 tested, 39% active. shares compounds with HIV RNase H inh-1. inhibition, % at 10 µM; in the data active means inhibition above about 48%; inconclusive means no clear call, values can overlap the other calls
* marks the source's active call; other numbers are inactive results; ? = inconclusive; . = not tested or not shown.

SMILES	HIV RNase H inh-1	RmlC RmlD mix	HIV RNase H inh-2
Cc1ccccc1C(=O)Nc1nncs1	.	6	.
COc1ccc(-c2nn3c(C4CCCCC4)nnc3s2)cc1OC	37	-3	.
C#CCNC(=O)C1=C[C@@H](c2ccc(C#C)cc2)C[C@@H](OCc2ccc(CO)cc2)O1	.	-8	.
COc1ccc(/C=N/c2oc(-c3ccccc3)cc2C#N)cc1OC	.	-5	.
Cc1cccc(C)c1NC(=O)CSCC(=O)c1ccc(O)c(O)c1	87*	5	62*
Cc1ccc(OCc2nnc(NC(=O)Cc3cccs3)s2)cc1	62*	-11	?
COC(=O)Nc1sc2c(c1C(=O)NCc1ccco1)CCC2	-15	10	.
O=C(CSc1nnc(Nc2ccccc2F)s1)NCc1ccco1	33	-8	.
Cc1sc(-n2c(C)cc(/C=N/n3cnnc3)c2C)c(C#N)c1C	78*	1	69*
Cc1ccc2cc(C)c3nnc(SCC(=O)Nc4nc5c(s4)CCCC5)n3c2c1	.	6	.
COC(=O)[C@@]1(Cc2ccc(OC)cc2)[C@H]2c3cc(C(=O)N(C)C)n(CCSCCO)c3C[C@H]2CN1C(=O)c1ccccc1	.	-16	.
COc1ccc(S(=O)(=O)n2nc(OC(C)=O)cc2N(C(C)=O)C(C)=O)cc1	.	-13	.
CNC(=O)[C@@H]1C[C@H]1[C@@H](NC(=O)CNC(=O)OCc1ccccc1)c1ccccc1	.	-8	.
COc1cc(C2c3c(oc4ccccc4c3=O)C(=O)N2Cc2ccco2)ccc1O (configuration not stated)	.	-13	.
O=C(c1cccnc1Nc1ccc2c(c1)CCC2)N1CCOCC1	84*	27	9
Cc1nc(N)sc1-c1csc(Nc2ccccc2)n1	-2	8	.
COc1ccc(N=c2oc3c(OC)cccc3cc2C(=O)NCc2ccco2)cc1OC	-4	7	.
O=C(O)C[C@H]1c2ccccc2S(=O)(=O)N1C1CCCC1	.	-13	.
O=C(NCCCN1CCN(c2ccccc2F)CC1)Nc1ccc(F)cc1	-3	5	.
CCOC(=O)c1c(NC(=O)c2ccoc2C)sc2c1CCC2	11	-68	.
CCN(CC)C(=O)c1cc2c(=O)n3ccccc3nc2s1	-17	27	.
CCCCOc1ccc2c(C)cc(=O)oc2c1OCCCC	.	-5	.
CC1SCCN1S(=O)(=O)c1ccc2ccccc2c1 (configuration not stated)	.	-12	.
CN(C)c1cccc(C(=O)Nc2cccc(F)c2)c1	80*	-74	85*
Nc1nc(Nc2ccccc2)nc2c1ncn2[C@@H]1O[C@H](CO)[C@@H](O)[C@H]1O	.	5	.
SMILES	HIV RNase H inh-1	RmlC RmlD mix	HIV RNase H inh-2
COc1cc2[nH]c(=O)n(CCC(=O)N3CC=C(c4ccccc4)CC3)c(=O)c2cc1OC	.	-14	.
COc1ccc(CNC(=O)c2c(O)c3cccc4c3n(c2=O)CCC4)cc1	-14	11	.
NC(=O)CC(NC(=O)Cc1cccc2ccccc12)c1ccc(N2CCN(c3ccc(F)cc3)CC2)c([N+](=O)[O-])c1 (configuration not stated)	.	-5	.
CCC(=O)N/C(=N\OCc1ccc(F)cc1)c1nonc1NC(=O)CC	.	-36	.
Cc1[nH]c2ccc(-c3nnc(SCC(=O)c4ccc(F)cc4)o3)cc2c1C	79*	9	?
Nc1cc2c(cc1C(=O)c1ccc(Cl)cc1)OCCO2	.	7	.
CN1CCN(C(=O)C2=C[C@H](c3ccccc3)C[C@H](OCc3ccc(CO)cc3)O2)CC1	.	-3	.
COCCNC(=O)c1c(N)n(CCC(C)C)c2nc3ccccc3nc12	.	-153	.
Clc1ccccc1-c1nn2c(-c3ccncc3)nnc2s1	87*	6	57*
CC(C)(C)c1ccc(O)c(N)c1	86*	4	?
CCOC(=O)c1c(C)nc2sc(C(N)=O)c(N)c2c1-c1ccc(OC)cc1	.	-2	.
O=C(CSc1ncnc2sc3c(c12)CCCCC3)NCc1ccco1	-12	11	.
O=C(NCc1ccccc1)c1ccc2nc(-c3ccco3)c(-c3ccco3)nc2c1	.	-17	.
S=C(Nc1ccccn1)c1ccccn1	73*	-16	68*
Cc1csc(NC(=O)c2c(O)c3c(n(CC(C)C)c2=O)CCCC3)n1	64*	-14	?
CCN(CC)S(=O)(=O)c1ccc2oc(SCC3CN=C(c4ccc(OC)cc4)S3)nc2c1 (configuration not stated)	59*	6	6
Cc1noc(/C=C/N(C)C)c1S(=O)(=O)N1CCCC(C(=O)NCc2ccccc2Cl)C1 (configuration not stated)	-11	.	.
Cc1c(NC(=O)OCCNC(=O)Nc2ccccc2)sc(=S)n1C	-1	9	.
OCc1nc2ccccc2n1CC(O)Cn1ccc2ccccc21 (configuration not stated)	-9	10	.
O=C(c1ccc2c3c(cccc13)CC2)N1CCOCC1	6	0	.
CCOc1ccc(N(CC(=O)Nc2ccc(OC)cc2)S(=O)(=O)c2c(C)noc2C)cc1	-6	-13	.
COc1ccccc1NC(=O)c1cc2ccccc2o/c1=N\O	89*	19	-4
COC(=O)CNC(=O)C1(C)C=CCN1C(=O)c1ccccc1 (configuration not stated)	.	5	.
CC(=O)O[C@@H]1[C@H]2[C@@H](C[C@@H](C)[C@@H]3CCC(=O)[C@@]13C)OC(=O)[C@@H]2C	.	-7	.
Oc1ccccc1NCC(O)Cn1ccc2ccccc21 (configuration not stated)	78*	-14	29
SMILES	HIV RNase H inh-1	RmlC RmlD mix	HIV RNase H inh-2
O=S(=O)(/N=S1/CC=CCN1S(=O)(=O)c1ccccc1)c1ccccc1 (configuration not stated)	79*	-6	60*
Cc1ccc(NC(=O)CS(=O)CC(=O)Nc2ccc3c(c2)OCO3)cc1Cl (configuration not stated)	19	-11	.
COc1ccc(-c2nsc(SCC(=O)Nc3cc(C)on3)n2)cc1	84*	6	61*
Cc1sc2nc(SCC(=O)NCc3ccco3)n(CCc3ccccc3)c(=O)c2c1C	82*	9	59*
O=C(COc1ccc(Br)cc1)Nc1ccc(-c2nnc(-c3ccco3)o2)cc1	67*	-7	72*
Cc1c(C(N)=O)sc2ncn(CC(=O)N3CCC(C)CC3)c(=O)c12	.	9	.
COc1ccc(N2CSC3=C(C#N)C(c4cccc(OC)c4OC)CC(=O)N3C2)cc1 (configuration not stated)	75*	-3	34
CCn1c(=O)cc(SCC(=O)NCCCN2CCN(c3ccc(F)cc3)CC2)c2ccccc21	66*	4	38
COc1ccc(-n2c(C)cc(C(=O)COc3ccc(-n4cnnn4)cc3)c2C)cc1	53*	7	24
c1ccc2c(c1)[nH]c1nc(SCCN3CCOCC3)nnc12	83*	26	0
NC(=O)CC(NC(=O)Cc1ccc(Cl)cc1)c1ccc(NCc2ccccc2)c([N+](=O)[O-])c1 (configuration not stated)	.	-14	.
CCn1c(=O)n(CC)c2cc(S(=O)(=O)Nc3cc(C)cc(C)c3C#N)ccc21	.	10	.
C=CCn1c(Cc2cccs2)nnc1SCC(=O)Nc1cccc(OC)c1	73*	30	42
CCOc1ccc(N2C(=O)c3cccnc3C2Nc2ccc(Cl)cc2)cc1 (configuration not stated)	20	-5	.
CCCn1c(SCc2ccon2)nc2ccccc2c1=O	.	-8	.
